Data from ChEMBL document CHEMBL1157539, “Thousands of chemical starting points for antimalarial lead identification” (Nature, 2010).

Legend:
Format in all cases: functional
[1] = system: Plasmodium falciparum; assay: GSK_TCMDC: Inhibition of Plasmodium falciparum 3D7 in whole red blood cells, using parasite LDH activity as an index of growth. Test compounds present at 2uM
[2] = system: Plasmodium falciparum; assay: GSK_TCMDC: Inhibition of Plasmodium falciparum Dd2 in whole red blood cells, using parasite LDH activity as an index of growth. Test compounds present at 2uM
[3] = system: HepG2; assay: GSK_TCMDC: Percent inhibition of human HepG2 cell line. Test compounds present at 10uM.

SMILES	Inhibition [1] [%]	Inhibition [2] [%]	Inhibition [3] [%]
C=CCc1ccc(C2CCN(CCCCNC(=O)c3ccc(NC(=O)c4ccc(Cl)cc4)cc3)CC2)cc1	100	97	27
Cc1cc(N[C@@H](CC(C)C)C(=O)NCc2cccs2)nc(Nc2ccccc2)n1.O=C(O)C(F)(F)F	100	57	18
FC(F)c1nc2ccccc2n1-c1nc(N2CCOCC2)nc(N2CCOCC2)n1 [ZSTK-474]	99	99	47
CN1CCCN(Cc2cccc(-c3cccc(NC(=O)c4ccc(C#N)cc4)c3)c2)CC1.O=C(O)C(F)(F)F	89	4	7
O=C(Nc1ccc(C(F)(F)F)cc1)c1ccc(S(=O)(=O)NC2CCN(Cc3ccccc3)C2)cc1.O=C(O)C(F)(F)F (stereo not drawn)	100	5	42
CCN(CC(C)O)C(=O)c1ccc(-c2ccc(-c3nc4cccc(C)c4[nH]3)cc2)cc1 (stereo not drawn)	94	13	18
O=C(CN1CCCCC1)Nc1ccc(Nc2nccc(NCC(O)c3ccccc3)n2)cc1 (stereo not drawn)	100	95	62
CCN(CC)CCN(Cc1ccc(-c2ccc(C(F)(F)F)cc2)cc1)C(=O)Cn1cc(Cc2cnn(C)c2)c(=O)nc1/C=C/c1ccc(F)cc1.O=C(O)C(O)C(O)C(=O)O	96	91	6
COc1ccc(-c2cnc3[nH]cc(-c4ccc(C(=O)O)c(C)c4)c3c2)cn1.O=C(O)C(F)(F)F	99	99	23
COc1cccc(-c2cc(C(F)(F)F)n3ncc(C(=O)Nc4cc(Cl)ccc4O)c3n2)c1	99	99	0
O=C(NCCCCN1CCC(C(c2ccccc2)c2ccccc2)CC1)c1ccc(NC(=O)c2ccc(Cl)cc2)cc1	100	47	12
COc1ccc(CNCc2cccc(-c3cccc(-c4nc5cc(F)ccc5[nH]4)c3)c2)cc1.O=C(O)C(F)(F)F	100	55	18
O=C(N[C@@H](Cc1ccccc1)[C@H](O)CNC1CCOCC1)c1cc(C2CCCC2)cc(N2CCCCS2(=O)=O)c1.O=CO	100	98	3
CN(C(=O)Cc1ccc(Cl)cc1)C1CCN(CCCCCNC(=O)/C=C/c2ccc(Cl)c(Cl)c2)CC1	83	16	69
COc1cc2nc(NCc3ccc(S(N)(=O)=O)cc3)nc(Nc3ccc(Oc4ccccc4)cc3)c2cc1OC	100	100	14
Cc1cccnc1Nc1nc(-c2ccccn2)cs1	96	99	60
CC(C)(C)CC(C)(C)c1ccc(O)c(C(=O)Nc2cccc([N+](=O)[O-])c2)c1	95	97	49
Cl.N=C(N)NN=Cc1ccc2c(ccc3ccccc32)c1	100	68	9
CN(C)c1ccc(-c2ccc(C(=O)NC3CCN(Cc4ccc5c(c4)OCCO5)CC3)s2)cc1.O=C(O)C(F)(F)F	100	73	36
Nc1ncc(-c2ccccc2)cc1/C=C/c1cccnc1	91	9	33
N#Cc1cc(C(=O)c2cc(Br)ccc2O)cn(C2CCCCC2)c1=O	89	9	3
Cc1cc(=O)c2cc(-c3ccc(OC(F)(F)F)cc3)ccc2[nH]1	96	95	0
Cc1ccc(-c2csc(C)n2)c(C)c1	98	0	12
COc1ccc2[nH]cc(C3CCN(CCC4CCN(C(=O)/C=C/c5ccc(Cl)c(Cl)c5)CC4)CC3)c2c1	100	56	52
CC(CCCCCC(=O)Nc1ccc(CC(C)NCCc2cccc(Cl)c2)cc1)NCCc1cccc(Cl)c1 (stereo not drawn)	91	37	99
OC(CNc1ccnc(Nc2cccc(Cl)c2)n1)c1ccccc1C(F)(F)F (stereo not drawn)	95	36	40

SMILES	Inhibition [1] [%]	Inhibition [2] [%]	Inhibition [3] [%]
COC(=O)c1cccc(NC(=O)NC2CCN(c3ccnc(NCc4ccc(F)cc4)n3)CC2)c1	93	39	29
CCC(C)(C)c1ccc(S(=O)(=O)Nc2ccc(Cl)c(OCCN3CCCCC3)c2)cc1	88	93	100
CCc1sc(N2CCN(C)CC2)nc1C(=O)NCCc1ccc(Cl)c(Cl)c1.O=C(O)C(F)(F)F	92	49	5
Cc1cc(N2CCN(C3CCCCC3)CC2)nc2cccc(O)c12	100	37	12
COc1ccc2[nH]c(C(=O)Nc3cccc(-c4ccc(CN(C)C)cc4)c3)cc2c1	100	34	23
Nc1nc(N)c2c(ccc3c2ccn3C2C=CCCC2)n1 (stereo not drawn)	94	65	68
CCOc1cc(CC)ccc1C1CCN(CCN2CCC(NC(=O)c3ccc(-c4ccc(C#N)cc4)cc3)CC2)CC1	100	71	32
COc1ccc(-c2ccc(Nc3cccc(S(=O)(=O)CCN4CCC(CCN(C)C)CC4)c3)nc2)cn1	100	9	44
COc1ccc(CN(C)CCCc2ccc(NC(=O)c3cccc4c(O)c5ccccc5nc34)cc2)cc1OC	99	54	77
COc1cc(NC(=O)/C=C/c2cc(F)cc(F)c2F)cc(OCCN2CCN(CCN3CCOCC3)CC2)c1.O=C(O)C(=O)O	100	94	21
COC(=O)C(=C(C)C)N1C(=O)[C@@H](NC(=O)OCc2ccccc2)[C@H]1SS[C@@H]1[C@H](NC(=O)OCc2ccccc2)C(=O)N1C(C(=O)OC)=C(C)C	97	96	18
Cl.O=c1cc(NCCCNCc2ccc(Cl)c(Cl)c2)[nH]c2cc(Cl)ccc12	95	51	1
CN(Cc1cccc(F)c1)C1CCN(c2cc(NC(=O)c3cccc(F)c3)ccn2)CC1.O=C(O)C(F)(F)F	94	13	12
O=C(NC1CC1)c1ccc(N2CCCC(COc3ccc4c(c3)CCCC4)C2)nc1 (stereo not drawn)	85	65	0
Cl.O=C(N[C@@H](Cc1ccccc1)[C@H](O)CNC1CCc2ccccc2C1)c1cc(C2CCCC2)cc(N2CCCC2=O)c1 (stereo partly drawn)	99	76	23
Cc1cccc(N2CCN(C3CCC(NC(=O)c4cc5ccccc5[nH]4)CC3)CC2)c1C (stereo not drawn)	100	21	49
COc1ccc(-c2cccc(NC(=O)c3cccc(C#N)c3)c2)cc1CN1CCCC1.O=C(O)C(F)(F)F	98	32	28
CC(C)c1cn2c3c(cc(C(=O)N[C@@H](Cc4ccccc4)[C@H](O)CNC4CCOCC4)cc13)N(C)S(=O)(=O)CC2.O=CO	98	99	9
CN(C)CCCn1c(N)c(-c2nc3ccccc3[nH]2)c2nc(C#N)c(C#N)nc21	100	100	100
CC(C)NCc1ccc(-c2cccc(NC(=O)c3ccc(F)cc3)c2)cc1.O=C(O)C(F)(F)F	91	7	28
COc1cc2ncnc(Nc3ccc(OCc4ccccc4Br)c(Cl)c3)c2cc1OC.Cl	96	6	25
COc1ccc2c(=O)ccn(CCN3CCC(NCc4ccc5c(n4)NC(=O)CS5)CC3)c2c1.Cl	98	99	7
CC(=O)Nc1ccc(C(=O)Nc2cccc(-c3ccc(-c4nc5cc(F)ccc5[nH]4)s3)c2)cn1	100	97	33
COc1ccccc1-c1cccc(-c2cccc(NC(=O)c3ccc([N+](=O)[O-])o3)c2)n1	97	59	78
Cc1[nH]c(C)c(-c2ccc(Oc3cccc(Cl)c3)cc2)c(=O)c1Cl	99	97	40
